Data taken from PubChem BioAssay.
Results filed as inconclusive are left out. Active and inactive are the calls of the source.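 The calls were made as follows, unless noted: active = normalized viability below 100% at a tested concentration; inactive = the rest.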

Key:
[1] = growth inhibition of DIPG glioma cells, dose response, cell-based, SU-DIPG-XVII, MIPE5.0, CellTiter-Glo, qHTS (AID 1347060; cut-off not given, nearly all actives have AC50 up to about 26 µM;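 also: cells exposed to compound for 48 hours before viability readout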); settings: SU-DIPG-XVII viability, CellTiter-Glo ATP luminescence
[2] = growth inhibition of DIPG glioma cells, dose response, cell-based, SU-DIPG-XIII, MIPE4.0, CellTiter-Glo, qHTS (AID 1347061; cut-off not given, nearly all actives have AC50 up to about 37 µM;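 also: cells exposed to compound for 48 hours before readout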); settings: SU-DIPG-XIII viability, CellTiter-Glo ATP luminescence
[3] = growth inhibition of DIPG glioma cells, dose response, cell-based, JHH-DIPG-1, MIPE4.0, CellTiter-Glo, qHTS (AID 1347062; cut-off not given, nearly all actives have AC50 up to about 27 µM;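 also: cells exposed to compound for two days before readout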); settings: JHH-DIPG-1 viability, CellTiter-Glo ATP luminescence
[4] = growth inhibition of DIPG glioma cells, dose response, cell-based, SU-DIPG-IV, MIPE4.0, CellTiter-Glo, qHTS (AID 1347063; cut-off not given, nearly all actives have AC50 up to about 30 µM;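 also: compound exposure lasted 48 hours before the viability readout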); settings: SU-DIPG-IV viability, CellTiter-Glo ATP luminescence
[5] = growth inhibition of DIPG glioma cells, dose response, cell-based, SU-DIPG-XIII, MIPE5.0, CellTiter-Glo, qHTS (AID 1347064; cut-off not given, nearly all actives have AC50 up to about 23 µM;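 also: cells exposed to compound for 48 hours before the viability read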); settings: SU-DIPG-XIII viability, CellTiter-Glo ATP luminescence
[6] = viability loss in pontine glioma line – cell-based, SU-DIPG-XXV, MIPE5.0, CellTiter-Glo, qHTS, dose response (AID 1347065; cut-off not given, nearly all actives have AC50 up to about 26 µM;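 also: cells exposed to compound for 48 hours before ATP readout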); settings: CellTiter-Glo ATP luminescence
[7] = SU-DIPG-VI glioma cell viability, MIPE4.0 library, CellTiter-Glo luminescence, qHTS (AID 1347066; cut-off not given, nearly all actives have AC50 up to about 30 µM;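 also: cells exposed to compound for 48 hours before readout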); settings: CellTiter-Glo ATP luminescence
[8] = JHH-DIPG-1 glioma cell viability, MIPE5.0 library, CellTiter-Glo luminescence, qHTS (AID 1347067; cut-off not given, nearly all actives have AC50 up to about 26 µM;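 also: cells exposed to compound for 48 hours before readout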); settings: JHH-DIPG-1 glioma viability, CellTiter-Glo ATP luminescence
[9] = SU-DIPG-XXV glioma cell viability, MIPE5.0 library, qHTS (AID 1347068; cut-off not given, nearly all actives have IC50 up to about 30 µM;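 also: cells exposed to compound for 48 hours before viability readout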)
[10] = sensitizers of A549 cells to miR-34 induction, primary screen, imaging, A549 dox-inducible miR-34, nuclei and caspase counts (AID 1347080;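 active = compounds whose cell count with miR-34 switched on is under 0.7 times the count with it off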); settings: A549 miR-34 inducible, Hoechst nuclei count, 48 h
[11] = survival rescue of mitochondrial mutant cells in low glucose, primary screen, MELAS cybrids, Rieske KO mouse fibroblasts, CellTiter-Glo (AID 1508586;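 active = mean z-score across replicates of 1.96 or higher in either the MELAS or the Rieske mutant cell line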;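 also: z relative to plate mean and SD of compound and empty wells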)
[12] = modifiers of HSF1 nuclear foci, imaging, Selleck Cancer Library (AID 1347162; in the data active = plate-normalised HSF1 focus index below about 0.46); settings: human cells, at 10 µM; SSMD: measured here: HSF1 foci SSMD mean; cell count: measured here: cell number; plate-normalised HSF1 focus index: stronger effect = lower value
[13] = ovarian cancer cell viability with rucaparib, profiling panel, oncology-focused library, rucaparib conditional (AID 1508598); settings: patient-derived ovarian cancer cells, CellTiter-Glo viability, 144 h, stronger effect = lower value
[14] = stronger effect = lower value, cell number ratio, induced over uninduced
[15] = measured here: relative caspase fold change +Dox/-Dox
[16] = measured here: total cells with miR-34 induction, stronger effect = lower value
[17] = measured here: total cells without miR-34 induction
[18] = MELAS cybrid survival, CellTiter-Glo 48 h, stronger effect = higher value
[19] = Rieske KO mouse fibroblast survival, CellTiter-Glo 72 h

CCS(=O)(=O)c1cccc(-c2cc(C(=O)NC3CCN(C)CC3)c(C)c3[nH]c4ncc(C)cc4c23)c1
0.946: fold change [10, 15]
-0.249: z-score [11, 19]
inactive: fold change [10, 14] 1.06
1160: cell count [10, 16]
active: AC50 [1] 590 nM | AC50 [2] 2960 nM | AC50 [3] 2640 nM | AC50 [4] 5260 nM | AC50 [5] 1480 nM | AC50 [6] 590 nM | AC50 [7] 8330 nM | AC50 [8] 1480 nM | IC50 [9] 1480 nM | z-score [11, 18] 2.57
1090: cell count [10, 17]

CN1CCC(CNc2ccc3ncc(-c4cccc(OC(F)(F)F)c4)n3n2)CC1
1.66: SSMD [12]
4380: cell count [10, 16]
0.583: fold change [10, 15]
7290: cell count [12]
inactive: fold change [10, 14] 0.872 | plate-normalised HSF1 focus index [12] 1.1 | z-score [11, 18] -0.102 | viability ([13]; at 0.000305 µM, OCI-C5x cells, with rucaparib 10 µM, 100% = cells with rucaparib alone) 112% | viability ([13]; at 0.000305 µM, OCI-C5x cells, without rucaparib) 115% | viability ([13]; at 0.00122 µM, OCI-C5x cells, with rucaparib 10 µM, 100% = cells with rucaparib alone) 110% | viability ([13]; at 0.00122 µM, OCI-C5x cells, without rucaparib) 113% | viability ([13]; at 0.00122 µM, OCI-P5x cells, with rucaparib 20 µM, 100% = cells with rucaparib alone) 100% | viability ([13]; at 0.00488 µM, OCI-C5x cells, with rucaparib 10 µM, 100% = cells with rucaparib alone) 106% | viability ([13]; at 0.00488 µM, OCI-C5x cells, without rucaparib) 106% | viability ([13]; at 0.0195 µM, OCI-C5x cells, with rucaparib 10 µM, 100% = cells with rucaparib alone) 110% | viability ([13]; at 0.0195 µM, OCI-C5x cells, without rucaparib) 114% | viability ([13]; at 0.0781 µM, OCI-C5x cells, with rucaparib 10 µM, 100% = cells with rucaparib alone) 107% | viability ([13]; at 0.0781 µM, OCI-C5x cells, without rucaparib) 109% | viability ([13]; at 0.313 µM, OCI-C5x cells, with rucaparib 10 µM, 100% = cells with rucaparib alone) 110% | viability ([13]; at 0.313 µM, OCI-C5x cells, without rucaparib) 104% | viability ([13]; at 1.25 µM, OCI-C5x cells, with rucaparib 10 µM, 100% = cells with rucaparib alone) 130% | viability ([13]; at 5 µM, OCI-C5x cells, with rucaparib 10 µM, 100% = cells with rucaparib alone) 123% | viability ([13]; at 5 µM, OCI-C5x cells, without rucaparib) 115%
5020: cell count [10, 17]
-1.76: z-score [11, 19]
active: AC50 [1] 8330 nM | AC50 [2] 18700 nM | AC50 [3] 13200 nM | AC50 [4] 18700 nM | AC50 [5] 10500 nM | AC50 [6] 5250 nM | AC50 [7] 20900 nM | AC50 [8] 2630 nM | IC50 [9] 23500 nM | viability ([13]; at 0.000305 µM, OCI-P5x cells, with rucaparib 20 µM, 100% = cells with rucaparib alone) 97.3% | viability ([13]; at 0.000305 µM, OCI-P5x cells, without rucaparib) 92.4% | viability ([13]; at 0.00122 µM, OCI-P5x cells, without rucaparib) 94.8% | viability ([13]; at 0.00488 µM, OCI-P5x cells, with rucaparib 20 µM, 100% = cells with rucaparib alone) 96.7% | viability ([13]; at 0.00488 µM, OCI-P5x cells, without rucaparib) 87.9% | viability ([13]; at 0.0195 µM, OCI-P5x cells, with rucaparib 20 µM, 100% = cells with rucaparib alone) 99.2% | viability ([13]; at 0.0195 µM, OCI-P5x cells, without rucaparib) 88% | viability ([13]; at 0.0781 µM, OCI-P5x cells, with rucaparib 20 µM, 100% = cells with rucaparib alone) 93.6% | viability ([13]; at 0.0781 µM, OCI-P5x cells, without rucaparib) 82.1% | viability ([13]; at 0.313 µM, OCI-P5x cells, with rucaparib 20 µM, 100% = cells with rucaparib alone) 89.6% | viability ([13]; at 0.313 µM, OCI-P5x cells, without rucaparib) 80.8% | viability ([13]; at 1.25 µM, OCI-C5x cells, without rucaparib) 98% | viability ([13]; at 1.25 µM, OCI-P5x cells, with rucaparib 20 µM, 100% = cells with rucaparib alone) 82.6% | viability ([13]; at 1.25 µM, OCI-P5x cells, without rucaparib) 70.9% | viability ([13]; at 5 µM, OCI-P5x cells, with rucaparib 20 µM, 100% = cells with rucaparib alone) 50.5% | viability ([13]; at 5 µM, OCI-P5x cells, without rucaparib) 46.6%

COc1ccc(-c2ccc3ncc4c(c3c2)n(-c2ccc(N3CCNCC3)c(C(F)(F)F)c2)c(=O)n4C)cn1
-3.7: z-score [11, 19]
inactive: fold change [10, 14] 0.93 | z-score [11, 18] 0.639
648: cell count [10, 17]
603: cell count [10, 16]
1.48: fold change [10, 15]
active: AC50 [1] 105 nM | AC50 [2] 46.9 nM | AC50 [3] 66.2 nM | AC50 [4] 18.7 nM | AC50 [5] 118 nM | AC50 [6] 52.5 nM | AC50 [7] 187 nM | AC50 [8] 235 nM | IC50 [9] 590 nM
